Records with an inconclusive call do not appear. The source made the active and inactive calls. Unless noted, calls come from the whole dose curve; as a rule, active = well fitted curve in the direction sought with a large enough effect in the repeat runs; inconclusive = weak or mixed curves; inactive = no such curve, though single readings can be large; an effect the other way counts as inactive or inconclusive.
Key:
[1] = target: Thyrotropin receptor (Homo sapiens) (UniProt P16473); assay: qHTS assay to identify small molecule antagonists of the thyroid stimulating hormone receptor (TSHR) signaling pathway (AID 1259385; calls by dose curve; note: nearly all actives have a fitted effect of over 20% in size; note: potency is the fitted concentration of half-maximal effect)
Sequence of Thyrotropin receptor (Homo sapiens) (P16473 whole entry, looked up): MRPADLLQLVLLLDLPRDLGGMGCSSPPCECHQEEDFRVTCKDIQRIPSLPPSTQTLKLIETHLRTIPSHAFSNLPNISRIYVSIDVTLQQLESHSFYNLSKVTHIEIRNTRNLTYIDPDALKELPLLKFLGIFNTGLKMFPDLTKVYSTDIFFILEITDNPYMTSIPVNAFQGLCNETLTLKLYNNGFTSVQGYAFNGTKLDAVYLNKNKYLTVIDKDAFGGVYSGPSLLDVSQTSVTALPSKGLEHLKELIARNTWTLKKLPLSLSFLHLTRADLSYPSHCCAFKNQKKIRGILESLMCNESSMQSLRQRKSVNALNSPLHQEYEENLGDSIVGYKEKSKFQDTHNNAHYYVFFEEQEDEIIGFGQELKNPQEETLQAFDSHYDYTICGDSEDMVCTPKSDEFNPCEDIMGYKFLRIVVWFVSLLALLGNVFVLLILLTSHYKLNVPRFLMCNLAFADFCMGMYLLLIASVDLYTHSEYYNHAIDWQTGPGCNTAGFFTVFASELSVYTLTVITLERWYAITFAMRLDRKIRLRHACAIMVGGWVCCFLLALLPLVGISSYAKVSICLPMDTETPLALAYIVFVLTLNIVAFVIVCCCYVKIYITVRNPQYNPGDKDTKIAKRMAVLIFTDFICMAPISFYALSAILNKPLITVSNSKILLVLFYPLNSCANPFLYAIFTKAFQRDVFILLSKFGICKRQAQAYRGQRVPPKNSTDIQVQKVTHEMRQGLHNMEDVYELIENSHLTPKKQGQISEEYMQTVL
Summary of the method: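 Antagonist mode: compound-treated TSHR-expressing HEK293 cells were stimulated with 1.5 ng/mL TSH (final) in presence of Ro20-1724 for 30 min at RT. HTRF cAMP detection after 1 h; each compound tested at 15 concentrations, triplicate.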

[2] = qHTS assay to identify small molecule agonists of the estrogen receptor alpha (ER-alpha) signaling pathway in the presence of an antagonist - cell viability counter screen (AID 1259386);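 note: cells exposed to compounds for 22 h at 37 °C before the viability read; nearly all actives have a fitted effect of over 30% in size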; note: potency is the fitted concentration of half-maximal effect; for activity change, negative = cytotoxicity: series mostly up to about 92 µM
Summary of the method: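 Cytotoxicity was measured in parallel with the ERE-luciferase agonist screen, in the same wells. The cells were VM7Luc4E2, which endogenously express ER-alpha, and treatment was with compounds plus 10.0nM ICI-182,780 for 22hr.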

[3] = target: Progesterone receptor (Homo sapiens) (UniProt P06401); assay: qHTS assay to identify small molecule agonists of the progesterone receptor (PR) signaling pathway (AID 1346784; calls by dose curve; note: nearly all actives have a fitted effect of over 30% in size; note: potency is the fitted concentration of half-maximal effect)
Sequence of Progesterone receptor (Homo sapiens) (P06401 whole entry, looked up): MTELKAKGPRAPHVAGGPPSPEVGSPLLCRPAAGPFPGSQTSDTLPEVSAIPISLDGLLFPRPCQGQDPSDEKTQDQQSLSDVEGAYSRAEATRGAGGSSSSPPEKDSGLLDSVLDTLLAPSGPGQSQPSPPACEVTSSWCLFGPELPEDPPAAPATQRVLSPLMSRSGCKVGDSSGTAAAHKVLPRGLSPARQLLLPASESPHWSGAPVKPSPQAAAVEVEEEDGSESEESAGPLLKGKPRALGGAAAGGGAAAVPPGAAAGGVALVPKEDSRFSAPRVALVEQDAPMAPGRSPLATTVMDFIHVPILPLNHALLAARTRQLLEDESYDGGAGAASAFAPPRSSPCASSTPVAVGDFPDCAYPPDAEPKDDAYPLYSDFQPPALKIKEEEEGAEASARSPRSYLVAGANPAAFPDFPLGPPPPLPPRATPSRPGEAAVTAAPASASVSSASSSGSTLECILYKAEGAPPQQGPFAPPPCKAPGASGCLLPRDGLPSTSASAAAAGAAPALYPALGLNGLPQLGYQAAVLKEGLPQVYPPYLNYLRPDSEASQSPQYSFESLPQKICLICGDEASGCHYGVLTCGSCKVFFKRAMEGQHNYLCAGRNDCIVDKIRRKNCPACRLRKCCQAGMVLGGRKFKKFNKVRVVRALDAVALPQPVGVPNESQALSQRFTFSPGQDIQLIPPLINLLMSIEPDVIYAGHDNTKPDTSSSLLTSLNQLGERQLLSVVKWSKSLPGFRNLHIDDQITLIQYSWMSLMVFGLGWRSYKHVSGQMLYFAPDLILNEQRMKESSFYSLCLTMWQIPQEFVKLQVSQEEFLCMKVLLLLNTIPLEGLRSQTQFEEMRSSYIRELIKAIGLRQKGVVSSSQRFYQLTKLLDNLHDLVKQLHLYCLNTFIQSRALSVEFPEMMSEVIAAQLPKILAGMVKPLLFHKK
Summary of the method: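 PR-UAS-bla HEK 293T cells carrying a UAS-driven beta-lactamase reporter were seeded in medium with 2% charcoal-stripped FBS, preincubated 6 hr at 37C, then exposed to compounds in DMSO for 16 hr; agonism was read by LiveBLAzer B/G FRET fluorescence.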

[4] = qHTS assay to identify small molecule antagonists of the progesterone receptor (PR) signaling pathway - cell viability counter screen (AID 1346798); note: nearly all actives have a fitted effect of over 50% in size; note: potency is the fitted concentration of half-maximal effect; for activity change, negative = cytotoxicity: series mostly up to about 92 µM
Summary of the method: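 PR-UAS-bla HEK293T cells in medium with 2% charcoal-stripped FBS were treated with compounds plus R5020 for 16 hr at 37C. Cell viability was then read by CellTiter-Glo luminescence after 30 min at room temperature in the same wells.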

[5] = qHTS assay to identify small molecule agonists of the progesterone receptor (PR) signaling pathway - cell viability counter screen (AID 1346799; calls by dose curve; note: nearly all actives have a fitted effect of over 45% in size; note: potency is the fitted concentration of half-maximal effect)
Summary of the method: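 PR-UAS-bla HEK293T cells, 3,000 per well in medium with 2% charcoal-stripped FBS, were preincubated 6 hr at 37C, then exposed to compounds for 16 hr; viability was read as CellTiter-Glo luminescence after 30 min at room temperature.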

[6] = qHTS assay to identify small molecule antagonists of the TGF-beta/Smad signaling pathway - cell viability counter screen (AID 1346824); note: nearly all actives have a fitted effect of over 50% in size
Summary of the method: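 Cytotoxicity counter-screen run in the same wells as the beta-lactamase Smad reporter read: CellTiter-Glo luminescence after 30 min at room temperature. HEK 293T SBE-bla cells had 5 hr compound exposure at 37 C with TGF-beta1 (0.25 ng/mL stock).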

[7] = qHTS assay to identify small molecule agonists of the TGF-beta/Smad signaling pathway - cell viability counter screen (AID 1346829); note: top concentration of the series differs between compounds; nearly all actives have a fitted effect of over 45% in size
Summary of the method: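 Compound-treated SBE-bla HEK 293T cells (5 hr, 37 C) were assessed for viability with CellTiter-Glo in parallel with the reporter read.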

[8] = qHTS assay to identify small molecule agonists of the TGF-beta/Smad signaling pathway (AID 1346859; active = well fitted activation curve with a large enough effect in the signal ratio in the repeat runs, not every such curve was filed as active; the % refers to the signal ratio; note: series mostly up to about 77 µM)
Summary of the method: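 HEK 293T cells stably carrying a beta-lactamase reporter driven by the Smad binding element were seeded overnight, exposed to DMSO-dissolved compounds for 5 hr at 37 C, 5% CO2, then loaded with FRET substrate for 2 hr at room temperature.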

[9] = target: Thyrotropin-releasing hormone receptor (Homo sapiens) (UniProt P34981); assay: qHTS assay to identify small molecule antagonists of the thyrotropin-releasing hormone receptor (TRHR) signaling pathway (AID 1346877; active = well fitted inhibition curve with a large enough effect in the repeat runs, not every such curve was filed as active; note: series mostly up to about 51 µM)
Sequence of Thyrotropin-releasing hormone receptor (Homo sapiens) (P34981 whole entry, looked up): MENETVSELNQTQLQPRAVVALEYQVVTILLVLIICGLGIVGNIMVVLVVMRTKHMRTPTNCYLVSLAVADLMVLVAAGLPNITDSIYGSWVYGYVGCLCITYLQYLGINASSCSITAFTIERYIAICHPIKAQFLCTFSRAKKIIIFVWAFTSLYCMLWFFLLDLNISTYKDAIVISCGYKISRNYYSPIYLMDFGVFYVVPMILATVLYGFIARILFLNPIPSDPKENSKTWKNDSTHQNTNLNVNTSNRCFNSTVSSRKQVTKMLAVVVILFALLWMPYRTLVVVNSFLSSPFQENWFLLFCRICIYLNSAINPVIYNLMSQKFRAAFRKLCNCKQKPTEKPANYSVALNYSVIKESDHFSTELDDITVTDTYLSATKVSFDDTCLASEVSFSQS
Summary of the method: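 Antagonism is measured as suppression of the calcium response to 1 nM TRH in TRHR-HEK293 cells that have been dye-loaded for 2 h at 37 °C after overnight plating. Each compound is tested at 15 concentrations in triplicate.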

[10] = target: Progesterone receptor (Homo sapiens) (UniProt P06401); assay: qHTS assay to identify small molecule antagonists of the progesterone receptor (PR) signaling pathway (AID 1346795; active = well fitted inhibition curve with a large enough effect in the signal ratio in the repeat runs, not every such curve was filed as active; the % refers to the signal ratio; note: potency is the fitted concentration of half-maximal effect)
Summary of the method: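 PR-UAS-bla HEK293T cells carrying a UAS-driven beta-lactamase reporter were plated in medium with 2% charcoal-stripped FBS and rested 6 hr at 37C. Compounds were added with 1 nM R5020 (final) for 16 hr, then FRET substrate loaded 2 hr at room temperature.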
% is set by controls: 0 for no effect and ±100 for the full control effect.

CCC(C)(C)C1CCC(O)CC1 (stereo not drawn)
inactive: Potency [1] | Potency [2] | Potency [3] | Potency [4] | Potency [5] | outcome [6] | outcome [7] | outcome [8]

C[C@]12CCC(=O)C=C1C=C[C@@H]1[C@@H]2CC[C@@]2(C)[C@H]1CC[C@@]21CCC(=O)O1
active: Potency [3] 1.68 µM
inactive: Potency [1] | Potency [2] | outcome [6] | outcome [7] | outcome [9]

CC1(C)O[C@@H]2C[C@H]3[C@@H]4CCC5=CC(=O)C=C[C@]5(C)[C@H]4[C@@H](O)C[C@]3(C)[C@]2(C(=O)CO)O1
active: Potency [3] 0.133 µM
inactive: Potency [1] | Potency [2] | Potency [4] | outcome [6] | outcome [7] | outcome [9]

O=C(O)C(Cc1cc(I)c(O)c(I)c1)c1ccccc1 (stereo not drawn)
inactive: Potency [1] | Potency [2] | Potency [3] | Potency [5] | outcome [6] | outcome [7] | outcome [8]

CNC(=S)NC
active: Potency [5] 7.7 µM
inactive: Potency [1] | Potency [2] | Potency [3] | outcome [6] | outcome [7] | outcome [8] | outcome [9]

COc1ccc([C@@H]2Sc3ccccc3NC(=O)[C@@H]2O)cc1
inactive: Potency [1] | Potency [2] | Potency [3] | Potency [5] | outcome [6] | outcome [7] | outcome [8]

CCOC(=O)N1CCC(n2c(=O)[nH]c3cc(Cl)ccc32)CC1
active: Potency [2] 23.7 µM
inactive: Potency [1] | Potency [3] | outcome [6] | outcome [7] | outcome [8] | outcome [9]

O=C(O)c1c(O)c(-c2ccccc2)nc2ccccc12
inactive: Potency [1] | Potency [2] | Potency [3] | Potency [5] | outcome [6] | outcome [7] | outcome [8]

OCCSc1ccccc1
inactive: Potency [1] | Potency [2] | Potency [3] | outcome [6] | outcome [7] | outcome [8]

CC1=CC(=O)CC(C)(C)C1(O)/C=C/C(C)=C\C(=O)O (stereo not drawn)
inactive: Potency [1] | Potency [2] | Potency [3] | Potency [4] | Potency [5] | outcome [6] | outcome [7] | outcome [8] | outcome [9]

COC(OC)(C(=O)c1ccccc1)c1ccccc1
inactive: Potency [1] | Potency [2] | Potency [3] | Potency [4] | Potency [5] | outcome [6] | outcome [7] | outcome [8] | outcome [9]

Brc1cc(-c2ccc(Br)c(Br)c2Br)cc(Br)c1Br
inactive: Potency [1] | Potency [2] | Potency [3] | Potency [4] | Potency [5] | outcome [6] | outcome [7] | outcome [8] | outcome [9]

CCCc1c(OCCCOc2ccc(OCC(=O)O)cc2)ccc(C(C)=O)c1O
inactive: Potency [1] | Potency [2] | Potency [3] | Potency [5] | outcome [6] | outcome [7]

C[Si](NC1CCCCC1)(NC1CCCCC1)NC1CCCCC1
inactive: Potency [1] | Potency [2] | Potency [3] | outcome [6] | outcome [7] | outcome [8] | outcome [9]

CCNC(=O)N1CCN(CCCC(c2ccc(F)cc2)c2ccc(F)cc2)CC1
active: Potency [2] 23.7 µM
inactive: Potency [1] | Potency [3] | Potency [4] | outcome [6] | outcome [7] | outcome [8] | outcome [9]

COCc1c(C(C)C)nc(C(C)C)c(/C=C/[C@@H](O)C[C@@H](O)CC(=O)O)c1-c1ccc(F)cc1
inactive: Potency [1] | Potency [2] | Potency [3] | outcome [6] | outcome [7] | outcome [8]

O=C(OCCOCCO)c1ccccc1Nc1cccc(C(F)(F)F)c1
active: Potency [10] 18.8 µM
inactive: Potency [1] | Potency [2] | Potency [3] | outcome [6] | outcome [7] | outcome [8] | outcome [9]

COCCOC(=O)C1=C(C)NC(C)=C(C(=O)OC/C=C/c2ccccc2)C1c1cccc([N+](=O)[O-])c1 (stereo not drawn)
inactive: Potency [1] | Potency [2] | Potency [3] | outcome [6] | outcome [7] | outcome [8] | outcome [9]
active: Potency [10] 4.22 µM

CCCC(=O)O[C@]1(C(=O)COC(=O)CC)CC[C@H]2[C@@H]3CCC4=CC(=O)CC[C@]4(C)[C@H]3[C@@H](O)C[C@@]21C
inactive: activity change, negative = inhibition [1] -1.62% [at 19 µM] | activity change, negative = cytotoxicity [2] 2.18% [at 19 µM] | activation [3] 3.7% [at 19 µM] | activity change, negative = cytotoxicity [4] -3.5% [at 18.9 µM] | activity change, negative = cytotoxicity [5] 17.2% [at 19 µM] | viability change, negative = cytotoxic [6] -0.584% [at 15.8 µM] | activity change, negative = cytotoxicity [7] -0.518% [at 15.8 µM] | activation [8] 5.59% [at 15.8 µM] | activity, negative = inhibition [9] -1.85% [at 10.5 µM]

O=C(CCCCCCC(=O)Nc1ccccc1)NO
inactive: Potency [1] | Potency [2] | Potency [3] | Potency [4] | Potency [5] | outcome [6] | outcome [7] | outcome [8] | outcome [9]

CCCCCCOC(=O)C(C)C
inactive: Potency [1] | Potency [2] | Potency [10] | Potency [4] | Potency [5] | outcome [6] | outcome [7] | outcome [8] | outcome [9]

CCOC(=O)c1ccccc1C
active: Potency [4] 15.4 µM
inactive: Potency [1] | Potency [2] | Potency [3] | outcome [6] | outcome [7] | outcome [8] | outcome [9]

COCCOC
inactive: Potency [1] | Potency [2] | Potency [10] | Potency [4] | outcome [6] | outcome [7] | outcome [8] | outcome [9]

CCCCCCCCCCOS(=O)(=O)O
inactive: Potency [1] | Potency [2] | Potency [3] | Potency [10] | outcome [6] | outcome [7] | outcome [8] | outcome [9]

CCCCCCCCCCCCCCC[C@H](O)[C@@H](N)CO
inactive: Potency [2] | Potency [3] | Potency [5] | outcome [6] | outcome [7] | outcome [8] | outcome [9]
active: Potency [1] 26.6 µM

CC(Cl)C(Cl)Cl (stereo not drawn)
inactive: Potency [1] | Potency [2] | Potency [3] | outcome [6] | outcome [7] | outcome [8] | outcome [9]

COC(=O)[C@@H]1CC2=CC(=O)CC[C@]2(C)[C@@]23O[C@@H]2C[C@@]2(C)[C@@H](CC[C@@]24CCC(=O)O4)[C@H]13
inactive: Potency [1] | Potency [2] | Potency [3] | Potency [4] | Potency [5] | outcome [6] | outcome [7] | outcome [8] | outcome [9]

Reference: PubChem BioAssay (Tox21)
